Test results taken from the supplement of paper PMC11732987, “Enantioselective OTUD7B fragment discovery through chemoproteomics screening and high-throughput optimisation” (Communications Chemistry, 2025).

Key:
Assay in all cases: log2 ratio of Biotin-Ahx-Ub-VS probe labelling (fragment/DMSO); higher = less target engagement (more negative = stronger competition), active = hit call of the paper (q ≤ 0.05, log2 ratio ≤ -1)
Conditions in all cases: compound concentration: 200 uM; treatment time: 3 h
[1] = target: T1, ALG13 (UniProt Q9NP73)
T1 sequence (whole entry): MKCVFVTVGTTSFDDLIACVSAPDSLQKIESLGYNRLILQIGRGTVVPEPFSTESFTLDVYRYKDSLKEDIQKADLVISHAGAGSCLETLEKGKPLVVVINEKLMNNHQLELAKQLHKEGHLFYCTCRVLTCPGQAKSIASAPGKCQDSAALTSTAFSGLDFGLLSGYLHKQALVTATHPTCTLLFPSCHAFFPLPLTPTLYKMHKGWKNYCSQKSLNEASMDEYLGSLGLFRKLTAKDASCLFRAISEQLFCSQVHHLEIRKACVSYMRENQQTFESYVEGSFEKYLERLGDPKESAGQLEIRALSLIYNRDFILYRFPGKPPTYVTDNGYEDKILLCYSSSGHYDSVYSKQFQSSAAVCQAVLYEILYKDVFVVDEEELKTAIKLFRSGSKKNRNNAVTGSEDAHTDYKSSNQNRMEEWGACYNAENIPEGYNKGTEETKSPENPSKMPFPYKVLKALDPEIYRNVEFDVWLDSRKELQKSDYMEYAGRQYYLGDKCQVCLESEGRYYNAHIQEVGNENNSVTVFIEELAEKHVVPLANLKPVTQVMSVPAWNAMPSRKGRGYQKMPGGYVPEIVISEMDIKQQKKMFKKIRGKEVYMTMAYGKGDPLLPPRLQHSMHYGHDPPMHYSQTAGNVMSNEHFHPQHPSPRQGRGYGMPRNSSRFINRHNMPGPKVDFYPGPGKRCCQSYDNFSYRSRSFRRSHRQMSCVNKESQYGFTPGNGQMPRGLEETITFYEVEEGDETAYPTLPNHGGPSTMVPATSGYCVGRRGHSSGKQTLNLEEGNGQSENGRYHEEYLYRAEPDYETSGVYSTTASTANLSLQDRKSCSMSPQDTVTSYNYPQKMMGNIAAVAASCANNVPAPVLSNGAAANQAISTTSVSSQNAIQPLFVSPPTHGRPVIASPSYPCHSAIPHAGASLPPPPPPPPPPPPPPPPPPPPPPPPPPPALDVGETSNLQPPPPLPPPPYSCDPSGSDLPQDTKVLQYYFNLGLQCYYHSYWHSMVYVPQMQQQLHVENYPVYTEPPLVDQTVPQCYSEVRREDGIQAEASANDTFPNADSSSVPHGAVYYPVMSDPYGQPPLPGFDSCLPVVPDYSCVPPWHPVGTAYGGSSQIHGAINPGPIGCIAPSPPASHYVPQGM
Summary of the method: (§1)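 Triplicate samples of HEK293T lysate, 495 µg each, received fragment at 200 µM or vehicle for 3 h, followed by Biotin-Ahx-Ub-VS (0.5 µM final) for 1 h. After NeutrAvidin enrichment of labelled DUBs and LysC/trypsin digestion, peptides were run by diaPASEF LC-MS/MS. The values are average log2 fragment/vehicle ratios from global-median-normalised Spectronaut label-free quantities, tested by unpaired t-test on proteins having ≥2 unique peptides.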

[2] = target: ATXN3 (UniProt P54252)
Summary of the method: as §1

[3] = target: T2, BAP1 (UniProt Q92560)
T2 sequence (whole entry): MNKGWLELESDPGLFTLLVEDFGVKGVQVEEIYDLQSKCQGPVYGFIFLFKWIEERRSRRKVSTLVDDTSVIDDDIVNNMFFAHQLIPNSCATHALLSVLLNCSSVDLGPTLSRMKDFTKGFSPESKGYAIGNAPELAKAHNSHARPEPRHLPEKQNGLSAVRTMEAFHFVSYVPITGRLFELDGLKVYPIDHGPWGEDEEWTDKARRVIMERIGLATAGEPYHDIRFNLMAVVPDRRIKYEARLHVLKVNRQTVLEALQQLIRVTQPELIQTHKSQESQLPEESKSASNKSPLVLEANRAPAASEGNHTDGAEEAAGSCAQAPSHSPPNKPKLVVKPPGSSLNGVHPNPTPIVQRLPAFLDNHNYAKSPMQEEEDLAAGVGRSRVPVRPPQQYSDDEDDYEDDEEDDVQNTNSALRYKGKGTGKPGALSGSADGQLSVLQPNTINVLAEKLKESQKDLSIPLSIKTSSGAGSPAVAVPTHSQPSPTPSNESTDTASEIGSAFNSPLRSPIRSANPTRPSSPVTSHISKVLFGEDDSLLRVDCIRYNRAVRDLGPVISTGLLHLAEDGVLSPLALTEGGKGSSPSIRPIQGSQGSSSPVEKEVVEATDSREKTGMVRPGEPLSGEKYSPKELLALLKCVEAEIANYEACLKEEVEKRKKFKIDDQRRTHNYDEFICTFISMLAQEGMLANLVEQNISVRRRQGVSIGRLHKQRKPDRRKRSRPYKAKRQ
Summary of the method: as §1

[4] = target: EIF3F (UniProt O00303)
Summary of the method: as §1

[5] = target: EIF3H (UniProt O15372)
Summary of the method: as §1

[6] = target: T3, FAM105A (UniProt Q9NUU6)
T3 sequence (whole entry): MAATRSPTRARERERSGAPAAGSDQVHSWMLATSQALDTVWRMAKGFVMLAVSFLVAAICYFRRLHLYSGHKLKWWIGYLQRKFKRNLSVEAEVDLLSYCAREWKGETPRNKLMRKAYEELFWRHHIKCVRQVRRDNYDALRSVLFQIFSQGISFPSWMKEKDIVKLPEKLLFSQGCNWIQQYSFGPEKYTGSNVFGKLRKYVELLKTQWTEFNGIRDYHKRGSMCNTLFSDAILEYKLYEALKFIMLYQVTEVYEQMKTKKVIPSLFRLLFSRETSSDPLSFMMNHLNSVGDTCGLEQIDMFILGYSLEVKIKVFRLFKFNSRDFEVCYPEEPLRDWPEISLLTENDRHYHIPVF
Summary of the method: as §1

[7] = target: OTUB1 (UniProt Q96FW1)
Summary of the method: as §1

[8] = target: T4, OTUD4 (UniProt Q01804)
T4 sequence (whole entry): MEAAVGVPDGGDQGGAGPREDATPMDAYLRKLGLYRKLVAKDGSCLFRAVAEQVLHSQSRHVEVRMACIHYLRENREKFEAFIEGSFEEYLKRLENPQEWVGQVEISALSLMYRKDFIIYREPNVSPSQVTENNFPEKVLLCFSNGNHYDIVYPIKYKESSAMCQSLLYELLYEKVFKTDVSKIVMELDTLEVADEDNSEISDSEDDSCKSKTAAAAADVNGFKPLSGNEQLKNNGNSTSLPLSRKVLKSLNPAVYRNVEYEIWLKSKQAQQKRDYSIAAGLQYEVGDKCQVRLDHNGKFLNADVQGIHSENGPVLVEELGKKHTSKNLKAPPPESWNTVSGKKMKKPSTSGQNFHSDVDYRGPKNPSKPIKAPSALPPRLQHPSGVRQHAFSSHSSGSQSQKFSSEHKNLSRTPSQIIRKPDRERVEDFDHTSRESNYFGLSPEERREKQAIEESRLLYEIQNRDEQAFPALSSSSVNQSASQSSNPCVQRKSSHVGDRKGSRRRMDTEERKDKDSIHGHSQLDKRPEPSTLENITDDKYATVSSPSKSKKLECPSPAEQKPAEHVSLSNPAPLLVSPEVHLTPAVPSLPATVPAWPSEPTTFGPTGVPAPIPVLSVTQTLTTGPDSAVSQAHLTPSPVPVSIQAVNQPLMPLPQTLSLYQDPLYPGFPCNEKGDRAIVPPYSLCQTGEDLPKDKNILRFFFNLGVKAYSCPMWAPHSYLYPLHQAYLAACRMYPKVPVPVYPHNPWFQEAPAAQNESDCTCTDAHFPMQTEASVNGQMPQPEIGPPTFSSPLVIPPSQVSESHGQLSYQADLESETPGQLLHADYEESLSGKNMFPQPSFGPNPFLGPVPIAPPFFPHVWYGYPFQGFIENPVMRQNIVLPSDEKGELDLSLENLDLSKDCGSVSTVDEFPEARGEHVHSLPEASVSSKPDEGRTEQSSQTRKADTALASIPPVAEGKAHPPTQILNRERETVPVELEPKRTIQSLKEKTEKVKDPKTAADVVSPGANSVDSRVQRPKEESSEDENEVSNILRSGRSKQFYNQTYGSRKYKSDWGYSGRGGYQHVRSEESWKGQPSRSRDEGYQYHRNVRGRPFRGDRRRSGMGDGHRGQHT
Summary of the method: as §1

[9] = target: T5, OTUD5 (UniProt Q96G74)
T5 sequence (whole entry): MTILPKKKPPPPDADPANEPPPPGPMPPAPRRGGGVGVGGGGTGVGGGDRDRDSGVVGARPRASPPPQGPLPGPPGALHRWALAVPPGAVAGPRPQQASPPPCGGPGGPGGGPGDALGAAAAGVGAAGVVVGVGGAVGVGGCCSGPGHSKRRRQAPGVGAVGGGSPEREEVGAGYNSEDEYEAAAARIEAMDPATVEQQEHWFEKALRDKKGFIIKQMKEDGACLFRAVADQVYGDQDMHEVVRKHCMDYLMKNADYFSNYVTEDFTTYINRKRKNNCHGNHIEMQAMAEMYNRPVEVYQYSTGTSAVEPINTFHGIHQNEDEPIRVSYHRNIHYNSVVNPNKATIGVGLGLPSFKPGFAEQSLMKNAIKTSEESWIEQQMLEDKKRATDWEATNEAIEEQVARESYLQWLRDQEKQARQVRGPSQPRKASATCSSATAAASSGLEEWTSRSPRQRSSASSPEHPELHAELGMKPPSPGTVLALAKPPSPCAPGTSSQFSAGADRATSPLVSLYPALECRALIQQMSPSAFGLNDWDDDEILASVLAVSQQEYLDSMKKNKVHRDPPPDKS
Summary of the method: as §1

Measured: log2 ratio of Biotin-Ahx-Ub-VS probe labelling

EIF3F, sequence (O00303 whole entry): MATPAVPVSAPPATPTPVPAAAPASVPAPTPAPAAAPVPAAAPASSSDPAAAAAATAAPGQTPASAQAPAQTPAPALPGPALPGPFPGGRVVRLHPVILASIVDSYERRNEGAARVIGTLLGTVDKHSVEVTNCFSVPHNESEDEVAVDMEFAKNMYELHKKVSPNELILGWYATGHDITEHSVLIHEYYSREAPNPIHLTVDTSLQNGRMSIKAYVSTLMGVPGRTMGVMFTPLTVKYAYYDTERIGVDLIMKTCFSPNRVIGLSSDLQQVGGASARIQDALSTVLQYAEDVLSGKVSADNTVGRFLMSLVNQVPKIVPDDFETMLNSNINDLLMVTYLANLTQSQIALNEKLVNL
OTUB1, sequence (Q96FW1 whole entry): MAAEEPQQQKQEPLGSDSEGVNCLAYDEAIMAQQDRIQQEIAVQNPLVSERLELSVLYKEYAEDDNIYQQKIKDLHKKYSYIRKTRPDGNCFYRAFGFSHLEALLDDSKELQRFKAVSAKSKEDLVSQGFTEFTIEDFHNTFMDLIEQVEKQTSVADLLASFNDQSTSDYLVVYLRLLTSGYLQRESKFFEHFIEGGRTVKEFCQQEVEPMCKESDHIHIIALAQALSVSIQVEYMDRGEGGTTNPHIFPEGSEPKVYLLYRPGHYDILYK
ATXN3, sequence (P54252 whole entry): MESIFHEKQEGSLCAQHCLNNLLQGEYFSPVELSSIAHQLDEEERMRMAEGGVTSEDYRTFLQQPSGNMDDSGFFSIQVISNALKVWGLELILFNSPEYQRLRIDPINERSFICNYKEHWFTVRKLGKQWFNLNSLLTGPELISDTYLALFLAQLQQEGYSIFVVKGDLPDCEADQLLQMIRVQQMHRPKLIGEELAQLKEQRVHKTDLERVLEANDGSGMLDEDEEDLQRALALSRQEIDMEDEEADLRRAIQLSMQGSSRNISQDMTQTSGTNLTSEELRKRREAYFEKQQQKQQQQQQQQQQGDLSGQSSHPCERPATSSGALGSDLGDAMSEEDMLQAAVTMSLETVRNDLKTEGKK
EIF3H, sequence (O15372 whole entry): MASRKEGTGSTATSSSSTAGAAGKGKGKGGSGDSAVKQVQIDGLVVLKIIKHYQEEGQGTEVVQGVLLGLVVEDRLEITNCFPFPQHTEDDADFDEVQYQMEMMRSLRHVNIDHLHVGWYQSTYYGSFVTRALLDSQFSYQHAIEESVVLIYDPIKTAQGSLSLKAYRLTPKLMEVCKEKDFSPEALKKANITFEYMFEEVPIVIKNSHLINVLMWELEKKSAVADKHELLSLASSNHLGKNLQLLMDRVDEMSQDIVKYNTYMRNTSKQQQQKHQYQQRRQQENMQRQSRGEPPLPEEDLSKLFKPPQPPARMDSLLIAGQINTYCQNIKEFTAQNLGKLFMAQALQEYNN

Cl.Cn1nccc1C(NC(=O)CCl)c1ccccc1 (centres undefined)
active: [3] -4.27
inactive: [1] -0.0316 | [2] -0.49 | [4] -0.145 | [5] 0.106 | [6] 0.0639 | [7] -0.173 | [8] -0.894 | [9] -0.379
